Measurements taken from the supplement of paper PMC9446081.
± gives the standard deviation of the averaged measurements.

Tests used:
Experiment in all cases: relative enzymatic activity vs untreated control (fraction); higher = less inhibition
Conditions in all cases: 100 µM; incubation time: 2 h at 37 C
[1] = tested on: DNA gyrase
Procedure: (§1)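 In vitro enzymatic inhibition assays (ProFoldin kits) for 12 purified essential E. coli enzymes or complexes, each treated with 218 active antibacterial compounds at 100 µM for 2 h at 37°C. Read-outs were fluorescence or absorbance (phosphate detection, dye binding), converted to activity via standard curves and expressed relative to untreated DMSO controls.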

[2] = target: DNA helicase (UniProt P0ACB1)
Procedure: as §1

[3] = target: DNA ligase (UniProt B1XA82)
Procedure: as §1

[4] = target: DNA polymerase (UniProt P10443)
Procedure: as §1

[5] = target: DNA primase (UniProt P0ABS7)
Procedure: as §1

[6] = target: GlmU (UniProt A7ZTU1)
Procedure: as §1

[7] = target: Guanlyate kinase (UniProt Q0TBG1)
Procedure: as §1

[8] = target: MurA (UniProt Q3YX52)
Procedure: as §1

[9] = target: T1, MurD (UniProt P14900)
T1 sequence (whole entry): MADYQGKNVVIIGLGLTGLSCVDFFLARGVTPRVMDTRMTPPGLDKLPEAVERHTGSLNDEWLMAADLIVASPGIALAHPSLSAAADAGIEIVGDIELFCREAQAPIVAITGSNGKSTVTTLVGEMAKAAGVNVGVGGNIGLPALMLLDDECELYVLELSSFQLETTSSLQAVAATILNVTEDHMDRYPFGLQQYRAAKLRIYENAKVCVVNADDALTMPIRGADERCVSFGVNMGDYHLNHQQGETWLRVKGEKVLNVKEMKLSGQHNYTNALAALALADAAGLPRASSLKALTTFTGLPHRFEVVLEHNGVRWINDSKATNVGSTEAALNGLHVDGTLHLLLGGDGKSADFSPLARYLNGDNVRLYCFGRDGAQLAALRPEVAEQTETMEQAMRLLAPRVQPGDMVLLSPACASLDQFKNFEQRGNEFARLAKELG
Procedure: as §1

[10] = target: T2, MurF (UniProt P11880)
T2 sequence (whole entry): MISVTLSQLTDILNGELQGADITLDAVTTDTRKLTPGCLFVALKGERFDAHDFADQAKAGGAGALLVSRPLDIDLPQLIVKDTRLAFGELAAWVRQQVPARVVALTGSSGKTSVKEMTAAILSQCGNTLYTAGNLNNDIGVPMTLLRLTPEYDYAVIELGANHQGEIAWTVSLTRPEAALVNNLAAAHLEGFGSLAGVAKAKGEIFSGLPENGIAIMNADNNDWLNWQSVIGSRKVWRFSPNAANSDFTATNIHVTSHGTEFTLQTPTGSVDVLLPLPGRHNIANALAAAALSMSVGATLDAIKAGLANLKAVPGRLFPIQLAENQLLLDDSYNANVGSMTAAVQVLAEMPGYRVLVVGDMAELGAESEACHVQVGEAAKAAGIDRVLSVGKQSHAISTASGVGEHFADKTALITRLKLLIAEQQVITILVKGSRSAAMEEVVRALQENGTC
Procedure: as §1

[11] = tested on: RNA polymerase
Procedure: as §1

Sequence of DNA ligase (B1XA82 whole entry): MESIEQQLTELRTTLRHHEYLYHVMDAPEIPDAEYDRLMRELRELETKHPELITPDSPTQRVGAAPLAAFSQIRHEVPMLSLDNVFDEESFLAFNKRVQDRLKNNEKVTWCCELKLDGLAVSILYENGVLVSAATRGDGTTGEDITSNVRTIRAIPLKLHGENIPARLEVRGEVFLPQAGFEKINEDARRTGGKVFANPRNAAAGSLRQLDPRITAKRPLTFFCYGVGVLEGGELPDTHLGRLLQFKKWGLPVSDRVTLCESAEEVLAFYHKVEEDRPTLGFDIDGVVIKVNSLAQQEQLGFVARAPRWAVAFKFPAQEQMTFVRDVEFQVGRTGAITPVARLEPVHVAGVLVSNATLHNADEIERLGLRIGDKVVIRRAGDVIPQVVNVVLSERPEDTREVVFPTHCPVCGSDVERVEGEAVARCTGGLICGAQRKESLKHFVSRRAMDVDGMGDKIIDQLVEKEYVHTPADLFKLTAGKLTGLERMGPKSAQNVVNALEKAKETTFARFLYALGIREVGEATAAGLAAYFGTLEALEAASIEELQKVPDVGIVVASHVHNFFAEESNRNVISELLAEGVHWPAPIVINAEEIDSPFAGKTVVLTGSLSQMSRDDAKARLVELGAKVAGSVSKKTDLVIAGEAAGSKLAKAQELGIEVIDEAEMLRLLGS
Sequence of DNA helicase (P0ACB1 whole entry): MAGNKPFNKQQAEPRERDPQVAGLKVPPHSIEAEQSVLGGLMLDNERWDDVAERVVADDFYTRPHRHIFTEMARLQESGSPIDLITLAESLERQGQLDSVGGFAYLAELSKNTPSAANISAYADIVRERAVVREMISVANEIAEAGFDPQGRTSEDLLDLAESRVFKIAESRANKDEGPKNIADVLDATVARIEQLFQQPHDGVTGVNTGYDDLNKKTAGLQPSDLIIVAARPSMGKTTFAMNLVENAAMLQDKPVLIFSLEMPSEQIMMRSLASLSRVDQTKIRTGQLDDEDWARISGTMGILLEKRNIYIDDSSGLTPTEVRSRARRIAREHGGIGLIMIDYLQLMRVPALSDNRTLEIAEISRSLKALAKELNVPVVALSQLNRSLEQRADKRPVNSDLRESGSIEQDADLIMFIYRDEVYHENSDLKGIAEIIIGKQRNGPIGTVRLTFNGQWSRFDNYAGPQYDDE
Sequence of DNA polymerase (P10443 whole entry): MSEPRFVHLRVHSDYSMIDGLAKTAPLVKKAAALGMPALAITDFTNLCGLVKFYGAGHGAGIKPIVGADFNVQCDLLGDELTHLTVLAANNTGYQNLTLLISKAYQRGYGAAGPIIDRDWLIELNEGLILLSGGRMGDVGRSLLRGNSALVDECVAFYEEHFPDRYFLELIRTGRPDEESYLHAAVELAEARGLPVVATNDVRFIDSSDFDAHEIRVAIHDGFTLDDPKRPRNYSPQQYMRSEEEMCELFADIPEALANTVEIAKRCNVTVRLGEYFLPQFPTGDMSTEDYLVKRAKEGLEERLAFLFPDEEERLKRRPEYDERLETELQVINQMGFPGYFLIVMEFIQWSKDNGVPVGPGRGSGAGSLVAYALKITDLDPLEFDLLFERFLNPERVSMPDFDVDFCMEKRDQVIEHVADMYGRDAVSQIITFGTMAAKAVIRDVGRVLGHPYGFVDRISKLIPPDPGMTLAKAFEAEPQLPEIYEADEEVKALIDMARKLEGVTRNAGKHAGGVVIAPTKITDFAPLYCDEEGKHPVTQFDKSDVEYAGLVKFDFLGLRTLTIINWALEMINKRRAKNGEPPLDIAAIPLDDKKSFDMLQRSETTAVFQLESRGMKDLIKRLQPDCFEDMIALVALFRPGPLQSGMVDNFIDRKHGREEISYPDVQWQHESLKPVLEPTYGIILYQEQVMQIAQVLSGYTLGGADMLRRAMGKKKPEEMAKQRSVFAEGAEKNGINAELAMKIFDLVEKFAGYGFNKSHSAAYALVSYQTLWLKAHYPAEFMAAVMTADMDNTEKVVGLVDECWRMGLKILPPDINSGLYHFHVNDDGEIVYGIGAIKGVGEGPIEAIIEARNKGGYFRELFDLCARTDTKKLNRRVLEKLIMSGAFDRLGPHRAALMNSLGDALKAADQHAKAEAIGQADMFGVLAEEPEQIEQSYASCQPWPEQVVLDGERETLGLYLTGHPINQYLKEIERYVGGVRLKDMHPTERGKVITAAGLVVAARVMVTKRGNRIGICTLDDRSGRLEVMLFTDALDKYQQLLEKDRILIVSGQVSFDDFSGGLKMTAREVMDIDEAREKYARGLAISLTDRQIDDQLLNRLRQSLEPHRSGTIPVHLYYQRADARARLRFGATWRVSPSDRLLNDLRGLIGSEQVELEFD
Sequence of GlmU (A7ZTU1 whole entry, looked up): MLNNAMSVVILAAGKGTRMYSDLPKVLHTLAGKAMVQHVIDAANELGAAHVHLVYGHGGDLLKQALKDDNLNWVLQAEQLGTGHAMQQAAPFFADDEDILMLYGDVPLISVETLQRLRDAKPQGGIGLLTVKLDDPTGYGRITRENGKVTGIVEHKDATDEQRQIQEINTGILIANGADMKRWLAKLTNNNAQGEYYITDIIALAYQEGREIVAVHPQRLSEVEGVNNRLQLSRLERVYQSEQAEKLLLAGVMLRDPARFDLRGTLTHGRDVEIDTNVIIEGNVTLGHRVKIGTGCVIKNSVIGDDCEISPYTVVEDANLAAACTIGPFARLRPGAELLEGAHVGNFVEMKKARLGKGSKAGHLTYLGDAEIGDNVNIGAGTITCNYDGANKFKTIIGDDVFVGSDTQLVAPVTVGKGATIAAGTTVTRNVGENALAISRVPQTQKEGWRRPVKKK
Sequence of MurA (Q3YX52 whole entry): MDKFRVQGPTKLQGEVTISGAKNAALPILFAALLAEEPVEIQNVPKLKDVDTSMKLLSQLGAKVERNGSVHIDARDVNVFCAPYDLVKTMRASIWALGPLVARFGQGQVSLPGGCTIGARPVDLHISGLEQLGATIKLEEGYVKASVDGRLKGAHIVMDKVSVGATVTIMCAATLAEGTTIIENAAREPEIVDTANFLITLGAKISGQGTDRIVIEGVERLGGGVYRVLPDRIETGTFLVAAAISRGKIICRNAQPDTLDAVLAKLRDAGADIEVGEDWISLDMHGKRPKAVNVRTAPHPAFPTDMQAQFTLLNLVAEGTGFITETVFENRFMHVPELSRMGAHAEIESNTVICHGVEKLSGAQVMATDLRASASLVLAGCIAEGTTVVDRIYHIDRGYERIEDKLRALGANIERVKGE
Sequence of Guanlyate kinase (Q0TBG1 whole entry): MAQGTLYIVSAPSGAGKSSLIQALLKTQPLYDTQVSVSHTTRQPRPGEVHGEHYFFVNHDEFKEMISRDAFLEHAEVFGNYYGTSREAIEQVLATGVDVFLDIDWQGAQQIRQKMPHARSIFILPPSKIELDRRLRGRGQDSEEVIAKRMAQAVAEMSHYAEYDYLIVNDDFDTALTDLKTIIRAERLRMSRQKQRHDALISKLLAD
Sequence of DNA primase (P0ABS7 whole entry): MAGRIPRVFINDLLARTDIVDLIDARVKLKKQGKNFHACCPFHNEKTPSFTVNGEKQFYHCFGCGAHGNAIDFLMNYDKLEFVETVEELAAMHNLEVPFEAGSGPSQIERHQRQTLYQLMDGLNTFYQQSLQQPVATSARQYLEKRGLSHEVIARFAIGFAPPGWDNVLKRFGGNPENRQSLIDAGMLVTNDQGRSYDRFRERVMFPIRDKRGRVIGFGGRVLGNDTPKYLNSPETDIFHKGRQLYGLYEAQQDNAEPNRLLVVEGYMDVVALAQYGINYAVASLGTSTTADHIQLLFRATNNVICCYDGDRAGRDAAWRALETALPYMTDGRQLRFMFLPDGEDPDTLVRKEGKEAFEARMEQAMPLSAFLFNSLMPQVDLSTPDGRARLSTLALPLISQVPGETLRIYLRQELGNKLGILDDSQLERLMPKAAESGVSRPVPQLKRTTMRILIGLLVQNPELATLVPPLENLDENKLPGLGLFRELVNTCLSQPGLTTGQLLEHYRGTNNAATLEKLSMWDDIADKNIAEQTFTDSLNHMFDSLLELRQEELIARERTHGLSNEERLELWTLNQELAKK

| SMILES | relative enzymatic activity [1] | relative enzymatic activity [2] | relative enzymatic activity [3] | relative enzymatic activity [4] | relative enzymatic activity [5] | relative enzymatic activity [6] | relative enzymatic activity [7] | relative enzymatic activity [8] | relative enzymatic activity [9] | relative enzymatic activity [10] | relative enzymatic activity [11] |
| --- | --- | --- | --- | --- | --- | --- | --- | --- | --- | --- | --- |
| N[C@@H]1CN(c2c(F)cc3c(=O)c(C(=O)O)cn([C@@H]4C[C@@H]4F)c3c2Cl)CC12CC2 | 0.186 ± 0.26 | 0.435 ± 0.025 | 0.852 ± 0.06 | 1.1 ± 0.085 | 0.84 ± 0.012 | 0.987 ± 0.012 | 1 ± 0.11 | 0.524 ± 0.094 | 0.591 ± 0.41 | 1.31 ± 0.28 | 0.979 ± 0.15 |
| CNC1C(OC2C(OC3C(O)C(O)C(NC(=N)N)C(O)C3NC(=N)N)OC(C)C2(O)CO)OC(CO)C(O)C1O.O=S(=O)(O)O (stereo not drawn) | 0.78 ± 0.53 | 0.565 ± 0.13 | 1.11 ± 0.19 | 1.38 ± 0.47 | 0.716 ± 0.22 | 0.982 ± 0.09 | 1.02 ± 0.063 | 0.635 ± 0.0086 | 0.65 ± 0.44 | 0.944 ± 0.15 | 0.953 ± 0.083 |
| C[C@H]1c2cccc(O)c2C(=O)C2=C(O)[C@]3(O)C(=O)[C@@H](C(N)=O)C(=O)[C@@H](N(C)C)[C@@H]3[C@@H](O)[C@@H]21 | 0.782 ± 0.34 | 0.508 ± 0.05 | 0.954 ± 0.14 | 1.17 ± 0.29 | 0.8317 ± 0.0057 | 0.934 ± 0.018 | 0.958 ± 0.081 | 0.673 ± 0.19 | 0.601 ± 0.41 | 0.937 ± 0.26 | 0.882 ± 0.078 |
| CC1C(NC(=O)C(=NOC(C)(C)C(=O)O)c2csc(N)n2)C(=O)N1S(=O)(=O)O (stereo not drawn) | 0.879 ± 0.42 | 0.582 ± 0.14 | 1.36 ± 0.2 | 0.711 ± 0.38 | 0.832 ± 0.01 | 0.903 ± 0.016 | 0.908 ± 0.068 | 0.798 ± 0.071 | 0.589 ± 0.39 | 0.948 ± 0.24 | 0.844 ± 0.071 |
| COC1=C(N)C(=O)c2nc(-c3nc(C(=O)O)c(C)c(-c4ccc(OC)c(OC)c4O)c3N)ccc2C1=O | 0.611 ± 0.34 | 0.19 ± 0.014 | 0.732 ± 0.11 | 1.03 ± 0.48 | 0.602 ± 0.05 | 0.789 ± 0.23 | 0.6758 ± 0.0058 | 0.072 ± 0.019 | 0.596 ± 0.39 | 1 ± 0.23 | 0.291 ± 0.026 |
| C=C1c2cccc(O)c2C(=O)[C@@H]2C(=O)[C@]3(O)C(=O)[C@@H](C(N)=O)C(=O)[C@@H](N(C)C)[C@@H]3[C@@H](O)[C@H]12 | 0.554 ± 0.29 | 0.33 ± 0.051 | 0.848 ± 0.095 | 1.04 ± 0.31 | 0.707 ± 0.056 | 1.03 ± 0.018 | 0.679 ± 0.018 | 0.0871 ± 0.016 | 0.638 ± 0.46 | 1.06 ± 0.24 | 0.619 ± 0.015 |
| CCC(C)C1NC(=O)C(CCNCS(=O)(=O)[O-])NC(=O)C(NC(=O)C(CCNCS(=O)(=O)[O-])NC(=O)C(NC(=O)C(CCNCS(=O)(=O)[O-])NC(=O)CCCCC(C)C)C(C)O)CCNC(=O)C(C(C)O)NC(=O)C(CCNCS(=O)(=O)[O-])NC(=O)C(CCNCS(=O)(=O)[O-])NC(=O)C(C(C)CC)NC1=O.[Na+].[Na+].[Na+].[Na+].[Na+] (stereo not drawn) | 1.1 ± 0.088 | 0.615 ± 0.27 | 1.08 ± 0.17 | 1.32 ± 0.34 | 0.766 ± 0.23 | 0.983 ± 0.022 | 1 ± 0.023 | 0.564 ± 0.14 | 0.591 ± 0.39 | 1.03 ± 0.3 | 0.919 ± 0.029 |
| CN(C)CCC=C1c2ccccc2COc2ccc(CC(=O)O)cc21.Cl | 0.496 ± 0.7 | 0.368 ± 0.047 | 0.922 ± 0.04 | 1.08 ± 0.18 | 0.755 ± 0.041 | 0.899 ± 0.041 | 0.935 ± 0.11 | 0.616 ± 0.29 | 0.566 ± 0.38 | 1.1 ± 0.024 | 0.7995 ± 0.0059 |
| Cn1nnnc1SCC1=C(C(=O)[O-])N2C(=O)C(NC(=O)C(O)c3ccccc3)C2SC1.[Na+] (stereo not drawn) | 0.841 ± 0.26 | 0.638 ± 0.12 | 1.42 ± 0.27 | 1.19 ± 0.25 | 0.689 ± 0.18 | 1.16 ± 0.18 | 0.942 ± 0.17 | 0.0762 ± 0.016 | 0.636 ± 0.44 | 0.988 ± 0.21 | 1.16 ± 0.45 |
| CN(C)C1C(O)=C(C(N)=O)C(=O)C2(O)C(O)=C3C(=O)c4c(O)cccc4C(C)(O)C3CC12.Cl (stereo not drawn) | 0.904 ± 0.27 | 0.696 ± 0.28 | 1.03 ± 0.033 | 1.37 ± 0.52 | 0.711 ± 0.17 | 0.9683 ± 0.0011 | 1.05 ± 0.046 | 0.712 ± 0.038 | 0.627 ± 0.43 | 0.964 ± 0.2 | 0.857 ± 0.014 |
| O=C1OCCN1N=Cc1ccc([N+](=O)[O-])o1 | 1.13 ± 0.099 | 0.454 ± 0.088 | 1.02 ± 0.015 | 1.35 ± 0.37 | 0.747 ± 0.22 | 0.974 ± 0.017 | 1.01 ± 0.042 | 0.649 ± 0.12 | 0.565 ± 0.37 | 0.947 ± 0.16 | 0.941 ± 0.097 |
| Cc1oc(=O)oc1CN1CCN(c2cc3c(cc2F)c(=O)c(C(=O)O)c2n3C(C)S2)CC1 (stereo not drawn) | 0.0525 ± 0.074 | 0.431 ± 0.01 | 1.19 ± 0.31 | 1.23 ± 0.25 | 0.852 ± 0.0094 | 0.942 ± 0.024 | 1.12 ± 0.12 | 0.452 ± 0.31 | 0.586 ± 0.4 | 0.963 ± 0.18 | 0.842 ± 0.022 |
| CN(C)C1C(O)=C(C(N)=O)C(=O)C2(O)C(O)=C3C(=O)c4c(O)ccc(Cl)c4C(O)C3CC12.Cl (stereo not drawn) | 0.59 ± 0.38 | 0.359 ± 0.13 | 1.03 ± 0.047 | 1.16 ± 0.26 | 0.64 ± 0.12 | 1.005 ± 0.0054 | 0.874 ± 0.1 | 0.133 ± 0.045 | 0.593 ± 0.41 | 0.937 ± 0.17 | 0.804 ± 0.072 |
